In assay [1] the target is 6-phosphogluconate dehydrogenase, decarboxylating (Homo sapiens) (UniProt P52209). The assay can be described thus: inhibition of human phosphogluconate dehydrogenase – biochemical, recombinant enzyme, NADPH absorbance, primary screen (AID 1159550;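 active = at least 20% inhibition of 6-phosphogluconate dehydrogenase activity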). Conditions: recombinant 6PGD, NADPH absorbance 341 nm; at 10 µM; stronger effect = higher value.
Assay [2] addresses Mitogen-activated protein kinase 7 (Homo sapiens) (UniProt Q13164). The assay can be described thus: Gal4-ERK5 driven luciferase induction – cell-based, HTS, primary screen (AID 1508626;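 active = luciferase signal above three times the same-plate solvent-only control wells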;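 also: luciferase driven by Gal4-ERK5 fusion binding five Gal4 sites before minimal TATA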). Conditions: HeLa Gal4-ERK5 transactivation, 18 h, at 5 µM, stronger effect = higher value.
Assay [3] concerns the target ATP-dependent translocase ABCB1 (Homo sapiens) (UniProt P08183). The assay can be described thus: P-glycoprotein substrate transport blockade – cell-based (AID 377; in the data active = fluorescence slope change above about 50%). Conditions: MDR1-expressing cells, fluorescent substrate accumulation slope; stronger effect = higher value; concentration not given here.
Assay [4] is described as follows: P. berghei load reduction in hepatocytes – cell-based, HepG2, luciferase luminescence, HepG2 viability, primary screen (AID 624349; in the data active = parasite load remaining mostly below about 12%, no sharp cut-off; inactive = mostly above about 10%;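 also: 100% = mean of DMSO negative control wells on the same plate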). Conditions: P. berghei liver stage in HepG2, luciferase luminescence, concentration not given here; parasite load remaining: stronger effect = lower value; viability: measured here: HepG2 viability without parasites.
Assay [5] can be described thus: viability loss with induced miR-34 in A549 – imaging, A549 dox-inducible miR-34, nuclei and caspase counts, primary screen (AID 1347080;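 active = compounds whose cell count with miR-34 switched on is under 0.7 times the count with it off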). Conditions: A549 miR-34 inducible, Hoechst nuclei count, 48 h.
The nature of assay [6]: compounds altering viability of human ES cells (AID 493140).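 Also: cells exposed to compounds for four days before counting.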 Conditions: human embryonic stem cell survival screen; stronger effect = higher value.
Assay [7] in a line: antimalarial activity against Dd2 strain (AID 2302;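 active = growth inhibition above 50% at the single 2 µM test dose, taken to imply half-maximal potency below 2 µM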;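 also: 0% = DMSO untreated growth and 100% = chloroquine plus artemisinin killed control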). Conditions: P. falciparum Dd2 in RBCs, LDH growth readout, 72 h; at 2 µM; stronger effect = higher value.
The nature of assay [8]: human hepatoma cell viability loss – ATP luminescence, cytotoxicity control for P. falciparum antimalarial project, primary screen (AID 2303;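 active = inhibition above 50%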;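 also: 0% = DMSO wells and 100% = digitonin-killed cells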). Conditions: HepG2 viability, 24-48 h, at 10 µM, stronger effect = higher value.
In assay [9] the target is L-lactate dehydrogenase (Plasmodium falciparum (isolate CDC / Honduras)) (UniProt Q27743). The assay is described as follows: PfLDH activity inhibition – cell lysate, 3D7 strain, counter-screen for P. falciparum growth inhibition project (AID 2304).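 Also: 0% = vehicle and 100% = reference inhibitor.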 Conditions: P. falciparum 3D7 crude extract, LDH APAD/NBT absorbance; at 2 µM; stronger effect = higher value.
The nature of assay [10]: inhibition of 3D7 malaria parasite growth – strain 3D7 (AID 2306).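 Also: 0% = DMSO wells and 100% = chloroquine plus artemisinin control wells.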 Conditions: P. falciparum 3D7 erythrocytic growth, LDH absorbance, 72 h; at 2 µM; stronger effect = higher value.
Assay [11] concerns the target Calcium-dependent protein kinase 1 (Plasmodium falciparum (isolate 3D7)) (UniProt P62344). The assay is described as follows: PfCDPK1 kinase inhibitors, biochemical, TCAMS library (AID 1159585; cut-off not given, nearly all actives have IC50 up to about 0.98 µM;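 also: inhibitors leave more ATP so luminescence rises with inhibition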). Conditions: recombinant PfCDPK1, Kinase-Glo ATP depletion luminescence. A general note: In Kinase-Glo more light means more ATP remaining.
The target in assay [12] is Plasmodium falciparum protein kinase 6 (PK6, PF3D7_1337100) (UniProt Q8IDW1). The assay can be described thus: PfPK6 kinase inhibitors, biochemical, TCAMS library (AID 1159586). Conditions: recombinant PfPK6, Kinase-Glo ATP depletion luminescence.
Assay [13] has as its target Protein kinase 7 (PK7), Plasmodium falciparum 3D7 (PF3D7_0213400) (UniProt Q7YTF7). The assay can be described thus: inhibition of Plasmodium PK7 catalytic activity – biochemical, TCAMS antimalarial set, Kinase-Glo luminescence (AID 1159587). Conditions: recombinant PfPK7, Kinase-Glo ATP depletion luminescence.
The target of assay [14] is Calcium-dependent protein kinase 4 (Plasmodium falciparum (isolate 3D7)) (UniProt Q8IBS5). The assay is described as follows: PfCDPK4 kinase inhibitors, biochemical, TCAMS library (AID 1159588; cut-off not given, nearly all actives have IC50 up to about 0.91 µM). Conditions: recombinant PfCDPK4, Kinase-Glo ATP depletion luminescence.
Assay [15] in a line: blockers of MitoPT in mitochondria (AID 1580). Conditions: isolated mitochondria, permeability transition inhibition.
The nature of assay [16]: blockers of polyQ-driven CASP3 activation – cell-based (AID 1583). Conditions: polyglutamine-induced caspase-3 activation, cell assay; stronger effect = higher value;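 tested at 10 µM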.
The nature of assay [17]: yeast 75Q aggregation reduction – 75Q-TubU reporter (AID 1593). Conditions: Yeast 75Q polyglutamine aggregation reporter.
The nature of assay [18]: restoration of touch response, mutant HTT neurons – whole organism, C. elegans mechanosensory neurons, N-terminal huntingtin (AID 1599). Conditions: C. elegans polyQ-huntingtin mechanosensory neurons, stronger effect = higher value.
The nature of assay [19]: blockers of cytochrome c efflux from mitochondria – biochemical, purified mitochondria (AID 1603).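 Also: mouse liver mitochondria challenged with calcium chloride; signal normalized to the plate average as 100%.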 Conditions: stronger effect = lower value.
The nature of assay [20]: polyglutamine aggregate formation blockers (AID 1604). Conditions: polyglutamine-induced protein aggregation inhibition assay; stronger effect = higher value; tested at 2.5 µM.
Assay [21] in a line: rescue of PC12 cells from polyQ htt toxicity – LDH release (AID 1610). Conditions: PC12 mutant huntingtin toxicity, final LDH at 4 uM, stronger effect = lower value. In general terms: LDH in the medium is a marker of cell lysis.
Assay [22] can be described thus: glutamate transport activators, MN-1 cells, MN-1 cell line (AID 1612).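 Also: tested at 1 µM final; 0% = mean of DMSO vehicle wells on each plate; positive means more glutamate uptake than control and negative means less.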 Conditions: MN-1 motor neuron cells, stronger effect = higher value.
Assay [23] in a line: 75Q-TubH aggregate inhibition, S. cerevisiae, yeast (AID 1616). Conditions: S. cerevisiae 75Q-TubH polyglutamine aggregation suppression; stronger effect = higher value.
Where [24] appears, read: measured here: relative caspase fold change +Dox/-Dox.
[25] abbreviates: measured here: total cells with miR-34 induction, stronger effect = lower value.
The mark [26] stands for this setting: measured here: total cells without miR-34 induction.

Several values for one entry are separate records, joined by “and”; a condition that tells them apart may be missing. Equal values may be shown once. Inconclusive results are not listed. For some assays here: Results with a measured potency or affinity are listed apart. Activity calls are given as the source filed them. Unless noted, no rule for the calls is given here.

Chain of Calcium-dependent protein kinase 1 (Plasmodium falciparum (isolate 3D7)) (P62344 whole entry, looked up): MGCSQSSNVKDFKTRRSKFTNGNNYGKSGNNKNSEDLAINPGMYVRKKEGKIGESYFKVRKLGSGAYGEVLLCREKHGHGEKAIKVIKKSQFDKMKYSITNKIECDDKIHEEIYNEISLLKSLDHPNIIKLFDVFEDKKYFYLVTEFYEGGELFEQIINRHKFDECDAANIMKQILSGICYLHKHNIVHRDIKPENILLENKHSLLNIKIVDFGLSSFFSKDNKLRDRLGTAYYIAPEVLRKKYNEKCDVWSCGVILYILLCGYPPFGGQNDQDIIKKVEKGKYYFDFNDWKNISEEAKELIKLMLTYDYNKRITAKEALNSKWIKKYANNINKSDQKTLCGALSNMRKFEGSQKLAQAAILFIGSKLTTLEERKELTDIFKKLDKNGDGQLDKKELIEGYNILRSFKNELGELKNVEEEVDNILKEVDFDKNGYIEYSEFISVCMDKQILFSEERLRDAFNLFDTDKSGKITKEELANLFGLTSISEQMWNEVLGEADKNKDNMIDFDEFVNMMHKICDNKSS
Chain of Calcium-dependent protein kinase 4 (Plasmodium falciparum (isolate 3D7)) (Q8IBS5 whole entry, looked up): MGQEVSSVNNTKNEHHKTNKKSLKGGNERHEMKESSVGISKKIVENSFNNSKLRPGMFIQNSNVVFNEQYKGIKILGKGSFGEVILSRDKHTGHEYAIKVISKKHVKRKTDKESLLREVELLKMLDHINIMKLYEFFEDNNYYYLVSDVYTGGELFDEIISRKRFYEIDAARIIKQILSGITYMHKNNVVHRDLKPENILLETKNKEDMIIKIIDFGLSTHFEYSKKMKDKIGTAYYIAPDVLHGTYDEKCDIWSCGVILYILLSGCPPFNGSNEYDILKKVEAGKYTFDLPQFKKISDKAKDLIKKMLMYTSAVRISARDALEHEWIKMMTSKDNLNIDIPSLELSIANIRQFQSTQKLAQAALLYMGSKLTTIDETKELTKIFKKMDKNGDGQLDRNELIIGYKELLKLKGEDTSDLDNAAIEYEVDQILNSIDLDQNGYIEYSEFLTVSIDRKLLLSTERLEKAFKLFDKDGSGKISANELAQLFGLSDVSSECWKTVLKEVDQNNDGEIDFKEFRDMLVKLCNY
Chain of L-lactate dehydrogenase (Plasmodium falciparum (isolate CDC / Honduras)) (Q27743 whole entry, looked up): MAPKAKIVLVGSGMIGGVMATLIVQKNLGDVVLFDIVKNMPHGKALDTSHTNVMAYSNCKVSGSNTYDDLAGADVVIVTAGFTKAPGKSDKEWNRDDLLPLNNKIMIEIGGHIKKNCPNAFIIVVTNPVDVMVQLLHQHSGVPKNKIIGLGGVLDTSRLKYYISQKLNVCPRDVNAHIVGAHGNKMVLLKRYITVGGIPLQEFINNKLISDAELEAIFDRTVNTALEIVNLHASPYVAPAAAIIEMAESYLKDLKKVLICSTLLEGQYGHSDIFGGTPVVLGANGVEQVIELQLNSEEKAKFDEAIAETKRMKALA
Chain of Mitogen-activated protein kinase 7 (Homo sapiens) (Q13164 whole entry, looked up, the tested form may be a part): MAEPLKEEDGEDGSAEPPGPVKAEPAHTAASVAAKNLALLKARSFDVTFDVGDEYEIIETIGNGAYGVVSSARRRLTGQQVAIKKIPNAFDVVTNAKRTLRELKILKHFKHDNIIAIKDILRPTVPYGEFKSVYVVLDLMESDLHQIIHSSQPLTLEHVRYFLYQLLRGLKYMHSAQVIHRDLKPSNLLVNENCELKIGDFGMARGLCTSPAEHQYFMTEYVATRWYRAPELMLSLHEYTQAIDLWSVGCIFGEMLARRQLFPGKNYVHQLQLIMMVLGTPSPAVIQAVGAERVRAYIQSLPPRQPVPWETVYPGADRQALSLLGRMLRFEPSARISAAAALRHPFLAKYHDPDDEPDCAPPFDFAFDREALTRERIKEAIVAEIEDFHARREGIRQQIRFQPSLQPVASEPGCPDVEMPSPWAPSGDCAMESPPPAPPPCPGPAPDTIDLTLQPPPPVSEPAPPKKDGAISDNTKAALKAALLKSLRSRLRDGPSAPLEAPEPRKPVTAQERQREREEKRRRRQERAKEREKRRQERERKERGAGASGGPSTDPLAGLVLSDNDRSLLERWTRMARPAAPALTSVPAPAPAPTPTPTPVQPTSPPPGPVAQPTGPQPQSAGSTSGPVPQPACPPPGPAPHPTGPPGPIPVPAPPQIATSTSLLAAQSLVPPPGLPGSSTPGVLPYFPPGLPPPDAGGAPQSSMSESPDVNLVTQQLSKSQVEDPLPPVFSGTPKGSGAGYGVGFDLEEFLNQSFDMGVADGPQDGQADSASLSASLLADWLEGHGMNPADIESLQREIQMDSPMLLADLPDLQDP
Chain of 6-phosphogluconate dehydrogenase, decarboxylating (Homo sapiens) (P52209 whole entry, looked up, the tested form may be a part): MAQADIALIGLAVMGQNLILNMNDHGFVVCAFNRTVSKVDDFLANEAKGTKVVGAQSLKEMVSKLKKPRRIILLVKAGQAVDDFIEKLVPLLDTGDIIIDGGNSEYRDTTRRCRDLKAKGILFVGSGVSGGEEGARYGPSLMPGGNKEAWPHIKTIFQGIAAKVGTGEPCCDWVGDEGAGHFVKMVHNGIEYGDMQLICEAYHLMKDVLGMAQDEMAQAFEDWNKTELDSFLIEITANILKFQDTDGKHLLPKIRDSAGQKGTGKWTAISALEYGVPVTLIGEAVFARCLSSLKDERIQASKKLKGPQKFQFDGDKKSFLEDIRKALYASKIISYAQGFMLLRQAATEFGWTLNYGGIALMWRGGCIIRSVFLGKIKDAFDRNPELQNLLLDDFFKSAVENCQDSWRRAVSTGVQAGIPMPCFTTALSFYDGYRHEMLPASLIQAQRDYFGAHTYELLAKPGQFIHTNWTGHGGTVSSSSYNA
Chain of Plasmodium falciparum protein kinase 6 (PK6, PF3D7_1337100) (Q8IDW1 1-305): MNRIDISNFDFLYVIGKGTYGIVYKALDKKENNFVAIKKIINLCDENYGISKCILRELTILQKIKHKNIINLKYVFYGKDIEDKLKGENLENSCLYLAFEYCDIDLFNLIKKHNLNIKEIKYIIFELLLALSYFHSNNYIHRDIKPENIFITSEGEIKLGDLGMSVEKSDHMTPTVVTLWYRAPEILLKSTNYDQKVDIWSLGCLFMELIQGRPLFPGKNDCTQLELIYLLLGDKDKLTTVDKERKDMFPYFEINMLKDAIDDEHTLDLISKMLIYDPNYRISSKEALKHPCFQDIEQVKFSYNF
Chain of Protein kinase 7 (PK7), Plasmodium falciparum 3D7 (PF3D7_0213400) (Q7YTF7 1-343): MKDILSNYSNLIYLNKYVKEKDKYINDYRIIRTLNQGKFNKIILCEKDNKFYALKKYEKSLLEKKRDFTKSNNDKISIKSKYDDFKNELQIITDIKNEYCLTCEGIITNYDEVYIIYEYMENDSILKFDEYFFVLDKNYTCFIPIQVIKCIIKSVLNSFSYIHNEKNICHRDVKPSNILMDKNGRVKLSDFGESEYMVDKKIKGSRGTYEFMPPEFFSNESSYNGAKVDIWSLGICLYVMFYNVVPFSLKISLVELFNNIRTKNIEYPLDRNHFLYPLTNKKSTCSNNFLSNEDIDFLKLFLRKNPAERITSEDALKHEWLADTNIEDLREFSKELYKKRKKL
Chain of ATP-dependent translocase ABCB1 (Homo sapiens) (P08183 whole entry, looked up): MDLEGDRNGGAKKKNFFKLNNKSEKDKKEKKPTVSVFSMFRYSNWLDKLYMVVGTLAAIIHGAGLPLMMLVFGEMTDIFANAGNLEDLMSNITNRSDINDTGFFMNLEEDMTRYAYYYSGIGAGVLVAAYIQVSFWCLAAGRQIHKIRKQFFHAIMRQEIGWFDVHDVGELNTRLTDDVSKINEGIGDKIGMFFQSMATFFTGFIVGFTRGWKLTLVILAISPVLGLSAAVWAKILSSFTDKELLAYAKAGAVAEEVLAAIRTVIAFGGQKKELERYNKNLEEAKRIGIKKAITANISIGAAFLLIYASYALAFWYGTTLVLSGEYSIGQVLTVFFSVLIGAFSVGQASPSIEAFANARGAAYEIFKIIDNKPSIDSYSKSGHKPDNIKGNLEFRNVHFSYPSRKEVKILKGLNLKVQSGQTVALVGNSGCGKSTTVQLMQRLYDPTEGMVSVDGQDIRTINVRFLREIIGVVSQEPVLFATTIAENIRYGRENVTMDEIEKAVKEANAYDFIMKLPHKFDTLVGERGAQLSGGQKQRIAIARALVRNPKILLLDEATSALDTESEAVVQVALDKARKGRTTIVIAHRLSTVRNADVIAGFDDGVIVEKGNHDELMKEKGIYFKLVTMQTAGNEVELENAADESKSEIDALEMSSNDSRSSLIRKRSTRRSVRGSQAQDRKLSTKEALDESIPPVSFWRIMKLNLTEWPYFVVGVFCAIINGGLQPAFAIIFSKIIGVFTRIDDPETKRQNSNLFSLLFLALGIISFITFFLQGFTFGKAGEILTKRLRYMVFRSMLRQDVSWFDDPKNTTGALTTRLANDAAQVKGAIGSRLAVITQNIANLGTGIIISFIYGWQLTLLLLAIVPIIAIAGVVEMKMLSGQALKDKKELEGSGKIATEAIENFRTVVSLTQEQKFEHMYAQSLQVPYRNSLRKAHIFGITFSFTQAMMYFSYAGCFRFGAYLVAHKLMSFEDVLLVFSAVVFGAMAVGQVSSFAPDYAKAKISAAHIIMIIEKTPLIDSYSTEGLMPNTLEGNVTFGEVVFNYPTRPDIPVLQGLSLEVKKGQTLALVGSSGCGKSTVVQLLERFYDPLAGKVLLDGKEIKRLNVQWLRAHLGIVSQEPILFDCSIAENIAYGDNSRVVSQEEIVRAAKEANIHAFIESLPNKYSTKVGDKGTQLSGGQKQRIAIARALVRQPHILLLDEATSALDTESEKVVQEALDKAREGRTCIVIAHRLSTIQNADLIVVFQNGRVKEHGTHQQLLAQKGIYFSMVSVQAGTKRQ

Usually inhibition stands for the relative decrease from the control value, in per cent. Consider `Cc1c(O)c(O)cc2c1CC=C1[C@@]2(C)CC[C@@]2(C)[C@@H]3C[C@](C)(C(=O)O)CC[C@]3(C)CC[C@]12C`, for which the inhibition in [1] was -26.2% (inactive). Moreover, the luciferase signal in assay [2] was 128 AU (inactive).

With `CC(=O)O[C@@H]1C[C@H]2C(C)(C)C(=O)C=C[C@]2(C)[C@H]2CC[C@]3(C)C(=CC(=O)O[C@H]3c3ccoc3)[C@@]21C`, the inhibition in assay [1] is 4.47% (inactive). Besides, the luciferase signal in assay [2] is 44 AU (inactive).

For `CC1(C)C(=O)C=C[C@@]2(C)C1=C(O)C(=O)[C@]1(C)[C@@H]2CC[C@@]2(C)[C@H](c3ccoc3)C[C@H]3O[C@]321`, the inhibition in [1] is 11.8% (inactive). Further, the luciferase signal in assay [2] is 12 AU (inactive).

As usually defined, the viability is a read-out of living cells in per cent, often relative to untreated cells. `C[C@H]1CC[C@]2(NC1)O[C@H]1C[C@H]3[C@@H]4CC[C@H]5C[C@@H](O)CC[C@]5(C)[C@H]4CC[C@]3(C)[C@H]1[C@@H]2C`: the fluorescence slope change in assay [3] is 83.2% (active). Moreover, the parasite load remaining in assay [4] was 75.2% (inactive). Besides, the viability in assay [4] was determined as 101%. Moreover, in assay [1], the inhibition was -31.5% (inactive). For the same compound, the fold change in assay [5] (stronger effect = lower value, cell number ratio, induced over uninduced) is 0.873 (inactive); in assay [5] (setting [24]), 1.03. Besides, the cell count stood at 9790 in assay [5] (setting [25]) and 11200 in assay [5] (setting [26]). In addition, in assay [2], the luciferase signal is 104 AU (inactive).

As for `COC(=O)COc1cc(Cl)c(Cl)cc1Cl`, the inhibition in assay [1] is -16.9% (inactive). In assay [2], the luciferase signal was 92 AU (inactive).

Take `COc1ccc(CC2c3cc(OC)c(OC)cc3CCN2C)cc1OC` (configuration not stated): in assay [3], the fluorescence slope change was 206% (active). The survival in assay [6] was 6.67 (inactive). Further, the parasite load remaining in assay [4] was 122% (inactive) and 66.2% (inactive). The viability in [4] was 98.7% and 71.4%. Besides, the inhibition in assay [1] was -3.74% (inactive). Moreover, the fold change in assay [5] (stronger effect = lower value) was 0.878 (inactive); in [5] (setting [24]), 1.5. The cell count in assay [5] (setting [25]) worked out at 9520; in assay [5] (setting [26]) it was 10800.

Turning to `COP(=S)(OC)Oc1ccc([N+](=O)[O-])cc1`, the inhibition in assay [1] is -0.396% (inactive). For the same compound, the luciferase signal in assay [2] is 72 AU (inactive).

Turning to `O=C(c1ccccc1)[C@H]1C[C@@H]1CN1CC=C(c2c[nH]c3ccccc23)CC1`, the growth inhibition was 73% (active) in [7] and 95% (active) in assay [10]. Also, the results for the inhibition in [8] and in assay [9] were 4% (inactive) and -6% (inactive), respectively. Moreover, the outcome in assay [11], in [12], in [13] and in assay [14] was inactive.

Regarding `CC(C)=CCC[C@]1(C)C=Cc2c(O)c3c(c(CC=C(C)C)c2O1)O[C@]12C(=C[C@@H]4C[C@H]1C(C)(C)O[C@@]2(C/C=C(/C)C(=O)O)C4=O)C3=O`, the inhibition in [1] is -17.6% (inactive). Moreover, the luciferase signal in [2] was 72 AU (inactive).

Consider `O=C(C=Cc1ccccc1O)N1CCC(CN2CCC(c3c[nH]c4ccccc34)CC2)CC1`, for which the growth inhibition was 43% (inactive) in assay [7] and 98% (active) in [10]. Further, the inhibition in assay [8] is 27% (inactive); in assay [9] it was -1% (inactive). For the same compound, the outcome in assay [11], in [12], in assay [13] and in assay [14] was inactive.

`COP(=S)(OC)SCn1nnc2ccccc2c1=O`: the inhibition in assay [1] was 1.29% (inactive). In addition, in assay [2], the luciferase signal was 64 AU (inactive).

On to `CC(N)C(O)c1ccc(O)c(O)c1` (configuration not stated), for which the survival in assay [6] was 3.67 (inactive). For the same compound, the inhibition in assay [1] was -5.53% (inactive).

The EC50 is the midpoint of the concentration-response curve. On to `CO[C@@H]1C[C@@H](C[C@H]2CC[C@H](C)[C@H]([C@@H](C)C(=O)O)O2)O[C@]2(O[C@](C)([C@H]3CC[C@@](C)(C4O[C@@H](C5O[C@@](O)(CO)[C@H](C)C[C@@H]5C)C[C@@H]4C)O3)C[C@H]2C)[C@@H]1C` (some centres not stated), for which the EC50 in [15] is 175 nM (active). Moreover, the figures for the inhibition in assay [16] and in assay [1] were 49.6% and 10.1% (inactive), respectively. The score in assay [17] was 0.17. Moreover, the rescue above control in assay [18] amounted to 2.36. Besides, the cytochrome c release ratio in assay [19] is 0.42. In addition, the inhibition of aggregation in assay [20] is -0.07%. The compound further came in with a normalised LDH release in assay [21] of 0.812. In assay [22], the glutamate uptake change is -43.9%. In assay [23], this compound displayed an aggregation suppression score of 0.0976.

On to `Cc1cccc(N2CCN(Cc3cc(Cl)ccc3O)CC2)c1C`, for which the growth inhibition in [7] and in assay [10] was 96% (active) in each case. Besides, the inhibition in [8] was -2% (inactive); in assay [9], 2% (inactive). The outcome in assay [11], in assay [12], in assay [13] and in assay [14] was inactive.

Take `CC[C@H]1C[N+]2([O-])CC[C@@H]1C[C@H]2[C@H](O)c1cc(-c2ccccc2)nc2ccc(OC)cc12`: the results for the growth inhibition in assay [7] and in [10] were 97% (active) and 99% (active), respectively. Further, the inhibition was -11% (inactive) in [8] and 0% (inactive) in assay [9]. In addition, the result in [11], in assay [12], in assay [13] and in [14] was inactive.

For `CN(c1cc(NC(=O)c2ccc(F)cc2)ccn1)C1CCN(Cc2cccc(O)c2)CC1`, the growth inhibition in [7] was 82% (active); in [10], 100% (active). Further, the inhibition in assay [8] was 3% (inactive); in [9], 2% (inactive). The outcome in assay [11], in [12], in assay [13] and in assay [14] was inactive.

For the compound `CCN1CCC(N2CCC(n3c(C)nc4cc(C(F)(F)F)ccc43)CC2)CC1`, the growth inhibition in assay [7] was 16% (inactive); in [10], 93% (active). Also, the inhibition in assay [8] is 6% (inactive); in [9], 1% (inactive). The outcome in [11], in assay [12], in assay [13] and in [14] was inactive.

The record behind these values is PubChem BioAssay.
